# Assay outcomes (PubChem)
# TDP1 cell CPT: growth inhibition of DT40 Tdp1-/-;hTDP1 cells with camptothecin (screen for TDP1 inhibitors). chicken DT40 Tdp1-/-;hTDP1 cells + 20 nM CPT, ATP luminescence, 48 h. Potency, µM (titrated, usually from 46.2 µM), inactives show top-dose activity change, negative = growth inhibition, actives largely listed as inhibitors. 420,000 tested, 12% active. AID 686979; further: potency means the concentration at half of the fitted maximal effect; nearly all actives have a fitted effect of over 55% in size
#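 Chicken DT40 Tdp1-/- cells complemented with human TDP1, 400 cells/well, exposed to compounds plus 20 nM camptothecin for at least 48 h at 37 C; viability read as ATP content by CellTiter-Glo luminescence.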
# TDP1 cell noCPT: qHTS for Inhibitors of human tyrosyl-DNA phosphodiesterase 1 (TDP1): qHTS in cells in absence of CPT | DT40 Tdp1-/- hTDP1 cells, no CPT, ATP luminescence, 48 h | Potency, µM (titrated, usually from 46.2 µM), for inactives: at the top dose activity change, negative = growth inhibition, hits mostly inhibitors | 420,000 tested, 15% active; further: potency means the concentration at half of the fitted maximal effect; nearly all actives have a fitted effect of over 55% in size
#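 Chicken DT40 Tdp1-/- cells stably complemented with human TDP1 were seeded at 400 cells/well with DMSO in place of 20 nM camptothecin. After compound pinning, cells grew at least 48 hr at 37 °C; viability read by CellTiter-Glo luminescence.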
# uPA surface inh: inhibitors of cell surface uPA generation; cell surface uPA generation assay, qHTS; Potency, µM (highest dose often 38.3 µM), without a hit: at the top dose activity change, negative = inhibition, most hits filed as inhibitors; 330,000 tested, 0.31% active; active means well fitted inhibition curve with a large enough effect; inconclusive means small, poorly fitted or top-dose-only effect; inactive means no such curve, though single readings can be large or run the other way; tested in mouse RAW 264.7 cells; further: potency means the concentration at half of the fitted maximal effect; nearly all actives have a fitted effect of over 55% in size
# HT1080 IDH1KD tx: toxicity to HT-1080 IDH1 knockdown cells (counter line) | HT-1080 IDH1 knockdown viability, ATP luminescence, 48 h | Potency, µM (doses to about 46.1 µM), for the others: at the highest dose activity, negative = toxicity, actives largely listed as cytotoxic | 360,000 tested, 2% active | AID 686971;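 further: potency means the concentration at half of the fitted maximal effect; 0% = DMSO wells and -100% = cell-free medium wells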
#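 % activity derives from luminescence (CellTiter-Glo), normalised to DMSO and no-cell wells. HT-1080-IDH1KD cells, 750/well, had 48 h compound exposure at 37 °C.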
# IL1B secr inh: inhibitors of inflammasome signaling (IL-1 beta secretion) | THP-1 LPS/ATP IL-1B secretion, AlphaLISA, 16 h; hits give low values | activity change, % at 57.5 µM | 360,000 tested, 4.7% active; in the data active means activity change below about -50%; inconclusive means mostly about -30% to -49%
#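 Secreted IL-1B measured by AlphaLISA bead assay after 16 h compound exposure of THP-1 cells; compounds (final up to 57.5 uM) added 1 h before LPS (250 ng/mL) and ATP (1.25 mM) stimulation; lower signal means less secretion.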
# HT1080-NT tox: kills 2HG-producing HT-1080-NT fibrosarcoma cells; AID 686970; 360,000 tested, 1.6% active; HT-1080-NT fibrosarcoma viability, CellTiter-Glo ATP luminescence, 48 h; Potency, µM (series often up to 46.1 µM), without a hit: at the top dose activity, negative = less viability, hits mostly cytotoxic;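 further: NT is the 2HG producing partner of a matched IDH1 knockdown line; potency means the concentration at half of the fitted maximal effect; 0% = DMSO-treated cells and -100% = media-only wells without cells; nearly all actives have a fitted effect of over 55% in size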
#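 Viability of the 2HG-overproducing fibrosarcoma line after 48 hours of compound exposure at 37 degrees C was determined by luminescence with CellTiter-Glo, and concentration-effect curves were then fitted and categorized.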
# Numbers without * were called inactive; ? = inconclusive; / = no result shown. The list is not random: actives were taken first. Their share in the collection is about 19%. Unless noted, the call rests on the fitted dose curve; in most records, active means well fitted curve in the direction sought with a large enough effect; inconclusive means small, poorly fitted or top-dose-only effect, or another doubt; inactive means no such curve, though single readings can be large; an effect the other way counts as inactive or inconclusive. Unless noted, on the % scale 0 is the no-effect control and ±100 the full control effect.
SMILES,TDP1 cell CPT,TDP1 cell noCPT,uPA surface inh,HT1080 IDH1KD tx,IL1B secr inh,HT1080-NT tox
CCN(CC(=O)Nc1ccc(NC(C)=O)cc1)C(=O)CCCc1nc2ccccc2s1,-2%,9%,1%,14%,14,-1%
CC(=O)c1cccc(NC(=O)COC(=O)c2ccccc2OCc2cccc(Br)c2)c1,-21%,-22%,/,2%,/,-5%
CN(C)c1ccc(/C=C2/CCc3ccccc32)cc1,14µM*,10µM*,/,/,/,/
COc1ccc(CN(C)C(=O)c2ccccc2Sc2ccccc2C#N)cc1OC,16µM*,?,-6%,-26%,?,-4%
O=C(c1cc(COc2ccc(F)cc2Cl)on1)N1CCCCC1c1cccnc1 (configuration not stated),16µM*,13µM*,3%,-10%,?,-5%
O=C(Nc1ccc(N2CCOCC2)cc1)c1csc([C@H]2C[C@H](O)[C@@H](CO)O2)n1,-25%,-13%,/,8%,-10,17%
Cc1ccc(N2CCN(c3nc4ccc(C(=O)c5ccccc5)cc4n4cnnc34)CC2)c(C)c1,?,18µM*,/,/,/,/
O=C(NCc1ccc2c(c1)OCO2)C1CCN(c2nccc(C(F)(F)F)n2)CC1,-4%,0%,10%,15%,4,-6%
COc1ccc(CN2C(=O)C(CC(=O)NC3CCCCC3)CC(C(=O)N(C(C)C)C(C)C)=C2C)cc1 (configuration not stated),?,15µM*,/,-2%,-19,-7%
CC(=O)N1CCc2cc(S(=O)(=O)NC(CC(C)C)C(=O)NCc3ccccc3Cl)ccc21 (configuration not stated),-4%,-12%,/,/,/,/
CCCCN(C=O)c1c(CC)nc2ccc(C(=O)NCCc3ccccn3)cn12,-24%,-17%,/,29%,-5,4%
Cc1ccc(CNc2ccc([N+](=O)[O-])cc2C(N)=O)cc1,-24%,-21%,3%,6%,7,17%
Cc1ccnc(NC(=O)c2cccc(S(=O)(=O)N3CCN(c4ccccc4)CC3)c2)c1,0%,?,-12%,-20%,-13,-15%
CCCCCc1c(-c2ccc(F)cc2F)ncn1CCc1ccccc1OC,?,21µM*,/,?,-100*,?
C=CCOc1ccc2ccccc2c1CNCCCN1CCOCC1,?,?,-4%,4%,-10,-3%
O=C(NCC1CCCO1)c1cccc(NS(=O)(=O)c2ccc(Br)cc2)c1 (configuration not stated),-3%,?,-2%,-9%,10,-8%
Cc1ccc(C2=Nc3ccccc3N(CC(=O)NCc3ccc(F)cc3)C(=O)C2)cc1C,15µM*,23µM*,/,/,/,/
Cc1nc(NS(=O)(=O)c2ccc(N)cc2)nc(C)c1Br,-1%,-25%,/,/,/,/
O=C(CN1C(=O)NC(c2ccccc2)(c2ccccc2)C1=O)N1CCN(c2ccccc2F)CC1,?,4.1µM*,-16%,-6%,?,-27%
Cc1ccc(CSc2nc3c(cc2C#N)CCC3)cc1,-9%,-2%,1%,10%,0,19%
CCOc1ccc(-c2nc(SC(C(C)=O)C(=O)N(C)C)c3c(=O)n(C)c(=O)n(C)c3n2)cc1 (configuration not stated),-5%,-18%,/,/,/,/
Cc1ccc(N2CCN(C(=O)Nc3cn(CC(C)C)c(=O)c4ccccc34)CC2)c(C)c1,10µM*,10µM*,/,/,/,/
COc1ccc(-c2oc3ncn4nc(-c5ccccc5Br)nc4c3c2-c2ccc(OC)cc2)cc1,5%,?,/,/,/,/
CCN1c2ccccc2-c2nc(SCC(=O)Nc3cccc(C)c3C)ncc2S1(=O)=O,?,21µM*,/,/,/,/
O=C(Oc1cccc(/C=N/Nc2nc(Nc3ccccc3)nc(N3CCOCC3)n2)c1)c1ccco1,21µM*,23µM*,-6%,?,1,-28%
CC(C)Oc1ccc(C(=O)Nc2ccc(S(=O)(=O)N3CCN(C)CC3)cc2)cc1,?,?,?,-13%,27,-7%
